From PMC5540273 (PLoS ONE, 2017)

Assays:
Settings in all cases: concentration: 1 μM, replicates: in singlicate; n = 1
CSF1R = tested on: CSF1R
CSK = tested on: CSK
CSNK1A1L = tested on: CSNK1A1L
CSNK1A1 = tested on: CSNK1A1
CSNK1D = tested on: CSNK1D
CSNK1E = tested on: CSNK1E
CSNK1G1 = tested on: CSNK1G1
CSNK1G2 = tested on: CSNK1G2
CSNK1G3 = tested on: CSNK1G3
CSNK2A1 = tested on: CSNK2A1
CSNK2A2 = tested on: CSNK2A2
CTK = tested on: T1, CTK
T1 construct: gene MATK

DAPK1 = tested on: DAPK1
DAPK2 = tested on: DAPK2
DAPK3 = tested on: DAPK3
DCAMKL1 = tested on: T2, DCAMKL1
T2 construct: gene DCLK1

DCAMKL2 = tested on: T3, DCAMKL2
T3 construct: gene DCLK2

DCAMKL3 = tested on: T4, DCAMKL3
T4 construct: gene DCLK3

DDR1 = tested on: DDR1
DDR2 = tested on: DDR2
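Note: KINOMEscan kinase panel screen.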

Structure (SMILES)	%Inh (CSF1R) [%]	%Inh (CSK) [%]	%Inh (CSNK1A1L) [%]	%Inh (CSNK1A1) [%]	%Inh (CSNK1D) [%]	%Inh (CSNK1E) [%]	%Inh (CSNK1G1) [%]	%Inh (CSNK1G2) [%]	%Inh (CSNK1G3) [%]	%Inh (CSNK2A1) [%]	%Inh (CSNK2A2) [%]	%Inh (CTK) [%]	%Inh (DAPK1) [%]	%Inh (DAPK2) [%]	%Inh (DAPK3) [%]	%Inh (DCAMKL1) [%]	%Inh (DCAMKL2) [%]	%Inh (DCAMKL3) [%]	%Inh (DDR1) [%]	%Inh (DDR2) [%]
Cc1cc(Nc2nc(-c3cccc(C)n3)nc3ccccc23)ccn1 [GW872411]	0	0	0	0	35	31	3	0	0	0	5	18	0	0	1	26	0	0	0	0
C[C@@H]1CC[C@H](C(=O)NC2CCCCC2)CN1c1cc(-c2ccc3c(N)n[nH]c3c2)nc(N)n1 [GSK2291363]	26	0	12	0	17	24	14	3	30	21	0	0	18	47	35	14	24	0	0	3
FC(F)(F)c1ccc(-c2ncn(CCCN3CCOCC3)c2-c2ccncc2)cc1 [SB-217780]	25	18	33	21	0	0	0	0	12	20	5	0	14	5	15	13	35	4	5	0
O=C(Nc1n[nH]c2nc(-c3ccccc3)c(Cl)cc12)C1CC1 [SB-734909]	28	0	0	0	0	11	0	0	0	31	34	27	9	0	0	16	18	8	17	18
Nc1n[nH]c2nnc(-c3ccccc3)c(-c3ccccc3)c12 [GW554060]	0	0	13	0	0	7	0	0	0	11	0	0	0	0	19	1	0	0	28	22
CC(C)(C)c1ccc(C(=O)Nc2cn3cc(-c4ccccc4)ccc3n2)cc1	0	0	0	0	0	28	0	8	20	15	75	0	9	0	0	33	0	21	4	28
CN(C)c1cc(-c2ccc3c(N)n[nH]c3c2)nc(N)n1 [GSK2219329]	2	0	0	0	25	27	0	2	16	0	11	0	0	0	0	9	0	0	0	0
COc1cc2nccc(Nc3cccc(Oc4ccccc4)c3)c2cc1OC.Cl [GW284543]	0	11	12	0	0	5	0	0	26	0	4	10	0	0	0	11	0	23	17	9
Cc1c(Cn2c(C)nn3c(=O)cc(N4CCO[C@H](C)C4)nc23)cccc1C(F)(F)F [GSK2373690]	51	0	2	23	25	20	67	0	21	0	0	0	0	0	8	0	17	11	15	2
Cc1nc(N(C)[C@H]2CN(C(=O)CC#N)CC[C@H]2C)c2cc[nH]c2n1	13	0	3	0	0	0	5	0	0	0	6	19	0	13	0	6	0	63	28	2
Cc1cccc(-c2nc(Nc3ccc4c(cnn4C)c3)c3ccccc3n2)n1 [GW876731]	29	2	0	0	50	37	18	10	0	0	0	4	0	0	14	0	11	0	3	1
CN1C(=O)C(Nc2cc(Cl)c(O)c(Cl)c2)=C(c2ccc(Cl)cc2)C1=O [SB-404321]	0	0	0	0	0	0	0	0	6	0	0	52	0	0	0	0	0	0	0	10
Cc1ccccc1COc1cc(-n2cnc3cc(Cl)ccc32)sc1C(N)=O [GW813349]	0	0	0	24	1	2	0	7	8	5	54	0	0	0	0	0	2	10	0	1
Cc1ccc(-c2ccc3c(ccc4sc5c(c43)NC[C@@H](C)N=C5N(C)C)n2)cn1	0	0	0	6	0	0	0	0	1	0	0	8	0	0	0	9	0	0	0	0
CCCC(=O)Nc1n[nH]c2ncc(-c3cccc4ccccc34)cc12 [SB-642057]	26	0	2	0	37	19	4	0	1	0	0	0	20	0	24	18	0	11	3	0
Cc1nnc(-c2ccc(C)c(-c3ccc(C(=O)O)cc3)c2)o1 [GW608005]	0	0	0	0	0	8	7	0	9	21	8	0	0	0	0	0	0	0	7	1
O=c1cc(N2CCOCC2)nc2n(Cc3ccc(F)c(Cl)c3)ccn12 [GSK2297099]	26	13	6	0	9	52	12	0	34	1	6	0	23	0	23	0	0	0	10	0
COC(=O)c1c(-c2ccccc2)c2cc(Br)ccc2c(=O)n1Cc1ccc(S(C)(=O)=O)cc1	16	0	9	30	9	0	7	13	0	0	42	35	0	11	7	24	0	0	29	17

Structure (SMILES)	%Inh (CSF1R) [%]	%Inh (CSK) [%]	%Inh (CSNK1A1L) [%]	%Inh (CSNK1A1) [%]	%Inh (CSNK1D) [%]	%Inh (CSNK1E) [%]	%Inh (CSNK1G1) [%]	%Inh (CSNK1G2) [%]	%Inh (CSNK1G3) [%]	%Inh (CSNK2A1) [%]	%Inh (CSNK2A2) [%]	%Inh (CTK) [%]	%Inh (DAPK1) [%]	%Inh (DAPK2) [%]	%Inh (DAPK3) [%]	%Inh (DCAMKL1) [%]	%Inh (DCAMKL2) [%]	%Inh (DCAMKL3) [%]	%Inh (DDR1) [%]	%Inh (DDR2) [%]
Cc1cccc(-c2cc(-c3c[nH]nc3-c3ccccn3)ccn2)c1 [GW679395]	53	0	2	0	25	10	8	0	6	0	8	0	6	0	16	14	0	13	36	8
COc1cccc(C2=C(Nc3cccc(C(=O)O)c3)C(=O)NC2=O)c1 [SB-390770]	0	0	12	0	0	2	2	0	7	7	19	0	6	0	0	12	0	13	0	6
COc1ccc(-n2cnc3c(N)ncnc32)cc1 [SKF-97236]	0	4	7	33	42	34	13	11	6	12	3	3	13	1	0	13	0	9	10	0
O=C(NCc1cccs1)c1cc(C(=O)c2c(Cl)cccc2Cl)c[nH]1 [GW823670]	13	0	0	0	0	0	0	0	0	0	0	0	0	8	22	14	18	2	26	0
OCCCNc1nccc(-c2c(-c3cccc(C(F)(F)F)c3)nn3cc(C(F)(F)F)ccc23)n1 [GW630813]	0	0	0	0	36	54	0	0	13	0	27	0	0	0	3	40	0	0	15	40
COc1cc(Nc2ccnc3ccc(C(F)(F)F)cc23)cc(OC)c1OC [GW577382]	8	3	19	36	21	9	3	0	27	10	62	8	0	4	26	5	0	2	0	23
CN1C(=O)C(Nc2ccccc2)=C(c2ccccc2)C1=O [SB-300079]	16	0	0	0	0	0	0	0	0	0	0	28	0	0	0	22	0	0	0	37
Nc1nc(N)c2nc(-c3ccccc3)[nH]c2n1 [SKF-12778]	2	0	0	52	26	25	18	32	30	14	22	24	12	0	1	15	0	60	0	9
COc1ccc(Nc2nccc(N3CCC(NS(=O)(=O)c4ccc(NC(C)=O)cc4)C3)n2)cc1 (stereo not drawn) [GSK1379729]	1	0	13	32	17	25	6	18	28	15	18	0	0	0	6	10	0	53	13	26
COc1cc(Nc2nccc(N3CCC(NC(=O)C4COc5ccccc5O4)C3)n2)cc(OC)c1OC (stereo not drawn) [GSK1379761]	20	0	0	0	0	0	3	0	2	0	0	0	0	20	11	0	0	0	1	61
O=C(Nc1ccc2c(c1)OCO2)NC1CCN(c2ccnc(NCc3ccc(F)cc3)n2)CC1 [GSK1379859]	0	0	15	0	0	36	0	0	20	0	22	0	22	0	0	14	0	18	9	0
CCCNC(=O)Nc1ccc(Oc2ncnc3ccn(C)c23)cc1	29	0	7	10	9	0	2	11	0	0	33	35	10	0	0	35	0	0	0	8
CCC(=O)c1c(-c2ccccc2)c2cc(Cl)ccc2c(=O)n1Cc1cc(S(C)(=O)=O)n(CC(F)F)n1	10	73	0	0	0	1	0	7	0	0	0	0	0	0	0	19	0	1	18	10
COc1cccc(-n2cnc3c(N)ncnc32)c1 [SKF-97416]	7	8	0	31	12	0	0	0	3	0	11	48	15	0	3	0	4	0	0	21
O=C(NCCNc1ccnc(Nc2ccc(F)cc2)n1)Nc1ccc2c(c1)OCO2 [GSK1379882]	18	2	0	0	2	42	3	0	22	3	16	0	19	8	26	0	0	0	0	18
Nc1ncnc2c1ncn2-c1cccc2ccccc12 [SKF-97184]	3	0	0	0	0	11	0	0	0	0	0	0	0	0	0	0	13	15	0	59
COc1cc2ncn(-c3cc(OCCCc4ccccc4)c(C(N)=O)s3)c2cc1OC [GSK205189]	0	0	5	23	1	2	1	2	21	0	3	0	0	26	0	0	17	1	2	3
O=C(Nc1n[nH]c2nc(-c3ccccc3)c(Br)cc12)C1CC1 [SB-708998]	0	0	0	6	0	0	10	2	15	6	4	0	0	0	0	0	0	0	23	9
